Source: PubChem BioAssay (National Center for Advancing Translational Sciences (NCATS))
Most compounds without a hit are left out; they make up all but 1.2% or so of the library.
TrxR1 substrate = rat thioredoxin reductase 1 substrate activity | Potency, µM (highest dose often 114 µM), inactives show at the top dose activity change, negative = substrate turnover | 390,000 compounds, 0.01% hits | AID 588456 | O89049 | purified TrxR1 substrate turnover, NADPH consumption readout; also: nearly all actives have a fitted effect of over 50% in size
Target sequence (O89049 whole entry, looked up): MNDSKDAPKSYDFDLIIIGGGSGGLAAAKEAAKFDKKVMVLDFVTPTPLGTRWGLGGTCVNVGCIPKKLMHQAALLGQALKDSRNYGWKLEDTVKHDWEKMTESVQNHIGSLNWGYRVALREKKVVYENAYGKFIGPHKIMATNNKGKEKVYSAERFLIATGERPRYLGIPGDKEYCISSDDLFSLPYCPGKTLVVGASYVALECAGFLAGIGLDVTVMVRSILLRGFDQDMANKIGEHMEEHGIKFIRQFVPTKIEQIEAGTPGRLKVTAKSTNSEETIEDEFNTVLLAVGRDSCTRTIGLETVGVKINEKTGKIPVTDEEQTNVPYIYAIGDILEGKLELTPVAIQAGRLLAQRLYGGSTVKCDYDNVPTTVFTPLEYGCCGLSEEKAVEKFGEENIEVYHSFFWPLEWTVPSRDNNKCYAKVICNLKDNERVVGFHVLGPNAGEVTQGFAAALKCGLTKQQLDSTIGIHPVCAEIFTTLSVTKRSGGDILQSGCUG
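Rat TrxR1, dispensed at 90 nM, was prereduced with 400 uM NADPH (final) for 5 min at ~22 deg C, then incubated with compound 15 min before 400 uM selenite. A first-read NADPH fluorescence drop versus no-compound background flagged substrates.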
GLS inhibitor = glutaminase GLS (human) inhibition. O94925. GLS enzymatic activity, qHTS titration. Potency, µM (top dose mostly 45.5 µM), for inactives: at the highest dose activity change, negative = inhibition, most hits filed as inhibitors. 410,000 compounds, 0.21% hits. AID 624170
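Human kidney-isoform GLS in 45 mM KH2PO4 pH 8.2, 0.02% Tween-20, with compound, started with 1mM L-Glutamine (added stock). Glutamate oxidase/HRP/Amplex red coupled fluorescence read at start and after 30 min at RT.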
mIDH1 inhibitor = inhibitors of human mutant IDH1 R132H; O75874; IDH1-R132H enzyme, NADPH consumption, diaphorase/resazurin fluorescence; Potency, µM (top dose mostly 76.6 µM), without a hit: top-dose activity change, negative = inhibition, actives largely listed as inhibitors; 390,000 compounds, 0.093% hits; AID 602179; also: nearly all actives have a fitted effect of over 65% in size
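IDH1-R132H (0.5 ug/mL dispensed) in pH 7.5 Tris buffer was preincubated 30 min with compound, then given a substrate mix of 0.016 mM NADPH and 2 mM alpha-KG for 80 min at room temperature; remaining NADPH was read by diaphorase/resazurin fluorescence.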
TrxR1 inh = blocks rat thioredoxin reductase 1; recombinant rTrxR1, NADPH fluorescence consumption, selenite substrate; Potency, µM (highest dose often 114 µM), without a hit: top-dose activity change, negative = inhibition, hits mostly inhibitors; 390,000 compounds, 1% hits; AID 588453; also: nearly all actives have a fitted effect of over 65% in size
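Rat TrxR1 (90 nM in the dispensed reagent) was pre-reduced with 400 uM NADPH for 5 min at room temperature, then incubated with compound for 15 min. After 400 uM selenite was added, NADPH fluorescence (Ex 340/Em 450 nm) was followed for 8 min.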
Starred values were filed as active, the others as inactive; i = inactive; ? = inconclusive; . = no result shown; [ ] = dose if it differs, or a comment. Calls follow the shape of the dose curve; as a rule, active = well fitted curve in the direction sought with a large enough effect; inconclusive = small, poorly fitted or top-dose-only effect, or another doubt; inactive = no such curve, though single readings can be large; an effect the other way counts as inactive or inconclusive. % is scaled to controls: 0 for no effect and ±100 for the full control effect; potency is read from the fitted curve at half-maximal effect.

SMILES	TrxR1 substrate	GLS inhibitor	mIDH1 inhibitor	TrxR1 inh
COC(=O)C(Cc1ccccc1)NS(=O)(=O)c1cc(Br)ccc1Br (stereo not drawn)	-1%	.	.	13%
COc1ccc(NC(C)=O)cc1S(=O)(=O)N1CCn2cccc2C1C (stereo not drawn)	-11%	2%	-9%	50µM*
CCN1CCN(C(c2ccc(C(F)(F)F)cc2)c2ccc3cccnc3c2O)CC1 (stereo not drawn)	6%[57.1 µM]	-13%	-1%	3.5µM*
Cc1ccc2cc(CN(Cc3ccco3)S(=O)(=O)c3c(C)ccc4nsnc34)c(=O)[nH]c2c1	-4%	0%	0%	13µM*
Cc1cc(C)cc(NC(=O)c2cc(C)nc3c2c(C)nn3-c2ccccc2)c1	41%	-6%	-2%	79µM*
COc1cc(C(C#N)N2N=C(c3ccccc3)CC2c2ccccc2)ccc1O (stereo not drawn)	-12%	-5%	1%	-22%
C#CCOCCOCCOCCNc1nc(N2CCN(C(=O)C([C@@H](C)O)n3cc([C@@H](N)CCCCN)nn3)CC2)nc(N2CCN(C(=O)[C@H](CCC(=O)O)n3cc([C@@H](N)[C@H](C)CC)nn3)CC2)n1 (stereo partly drawn)	4%	-1%	14%	-10%
COCCn1cc(C(=O)NCc2ccco2)c2c3ccccc3n(C)c2c1=O	19%	6%	9%	4%
CCOC(=O)N1C(=O)[C@](CC)(c2ccccc2)N1C(=O)OCC	1%	31%	-12%	3.2µM*
CCc1ccc(C2C(C#N)=C(N)C(C#N)(C#N)C3=CCC(C(C)(C)C)CC32)cc1 (stereo not drawn)	1%	-5%	37µM*	?
Cc1ccc(S(=O)(=O)N(C)C)cc1NC(=O)c1cc(-c2ccco2)nc2ccccc12	63%	-8%	10%	3.5µM*
COc1cc(OC)c(NC(=O)CCn2cccn2)cc1Cl	4%[57.1 µM]	-5%	7%	12%[57.1 µM]
COc1ccc(Cn2c(C3CCCCC3)nc3c(c(=O)c4ccccc4n3C)c2=O)cc1	3%	-27%	?	29%
Cn1cc(C(c2ccccc2OCC(=O)O)c2cn(C)c3ccccc23)c2ccccc21	-7%	14µM*	-26%	-8%[57.1 µM]
S=c1sc2c(Cl)ncnc2n1-c1ccccc1	-4%	7%	1%	16µM*
Cc1ccccc1NCc1ccc(O)c2ncccc12	8%	3%	4%	0.63µM*
CCCCCCCCCCCCCCCCCCNC(=O)OC1CCN(C(=O)OC[C@H](COC(=O)N(Cc2cccc[n+]2CC)C(=O)c2ccccc2OC)OC)CC1	.	-15%	.	.
O=C(N/N=C/c1ccccc1)c1ccc(N2CCOCC2)c([N+](=O)[O-])c1	7%	5%	0%	12%
CCN(Cc1ccncc1)Cc1c(O)ccc2cc(Br)ccc12	9%[57.1 µM]	-12%	6%	7.9µM*
C#CCOCCOCCOCCNc1nc(N2CCN(C(=O)[C@H](CCCCN)n3cc([C@@H](N)CC(C)C)nn3)CC2)nc(N2CCN(C(=O)[C@H](Cc3cc4ccccc4[nH]3)n3cc([C@@H](N)Cc4ccc(O)cc4)nn3)CC2)n1	8%	18%	2%	45µM*
O=C(/C=C/c1ccco1)NCc1ccc2c(c1)OCO2	2%	6%	0%	35µM*
CC1(C)CCC(=O)c2ccccc21	5%[57.1 µM]	-3%	0%	7%[57.1 µM]
CC(C)COc1ccc(C(=O)N(Cc2cccc(F)c2)C2CCS(=O)(=O)C2)cc1 (stereo not drawn)	-2%	-2%	-1%	17%
Cc1ccc(S(=O)(=O)CCC(=O)OCC(=O)c2ccc(C)c(C)c2)cc1	-6%	-1%	7%	-4%
CSc1cccc(NS(=O)(=O)c2cn(C)cn2)c1	-4%	6%	9%	50µM*
SMILES	TrxR1 substrate	GLS inhibitor	mIDH1 inhibitor	TrxR1 inh
Cc1sc2nc(CN3CCCCC3)nc(Cl)c2c1C	2%	7%	0%	32µM*
O=Nc1ccc(/C=C/c2ccnc3ccccc23)cc1	8%	.	.	16%
CO[C@H]1/C=C\O[C@@]2(C)Oc3c(C)c(O)c4c(O)c(c(C=NN5CCN(C6CCCC6)CC5)c(O)c4c3C2=O)NC(=O)C(C)=CC=C[C@H](C)[C@H](O)[C@@H](C)[C@@H](O)[C@@H](C)[C@H](OC(C)=O)[C@H]1C	-19%	.	.	-17%
Cc1csc(NC(=O)COCC(=O)O)c1-c1nc2ccccc2s1	7%[57.1 µM]	-28%	15%	19%[57.1 µM]
CN(Cc1ccon1)C(=O)CC1C(=O)NCCN1Cc1cccc(F)c1F (stereo not drawn)	1%	2%	2%	?
CO[C@H]1C[C@@H]2CC[C@@H](C)[C@@](O)(O2)C(=O)C(=O)N2CCCC[C@H]2C(=O)O[C@H]([C@H](C)C[C@@H]2CC[C@@H](OCCO)[C@H](OC)C2)CC(=O)[C@H](C)/C=C(\C)[C@@H](O)[C@@H](OC)C(=O)[C@H](C)C[C@H](C)/C=C/C=C/C=C/1C	.	-2%	.	.
COc1ccccc1NC(=O)CN1CCN(CC(=O)Nc2cc(C)ccc2OC)CC1	1%	-6%	0%	9%
O=C(O)c1cc2nccc(-c3ccco3)n2n1	28%	11µM*	-5%	?
O=C(/C(=C/c1ccc(Cl)cc1)c1nc2ccccc2[nH]1)c1cccs1	-10%	8%	-7%	?
COc1ccc(CN2COc3ccc4c(C)cc(=O)oc4c3C2)cc1	i	7%	-12%	-85%
O=C(/C=C/c1ccco1)NC(=S)Nc1ccc(C(=O)O)cc1	-13%	-4%	-9%	40µM*
Cn1c(N2CCCCC2)nc2c1c(=O)n(Cc1cccc(Br)c1)c(=O)n2C	-3%	-8%	3%	-4%
CSc1ccc(/C=C2\C=Cc3cc([N+](=O)[O-])ccc32)cc1	-9%	.	.	?
Cc1c(C2(c3cc(C(C)C)c(O)c(Br)c3C)OS(=O)(=O)c3ccccc32)cc(C(C)C)c(O)c1Br	-13%	.	.	-35%
O=C1c2ccccc2-c2onc3ccc(NCc4ccco4)c1c23	-8%	-1%	13%	25µM*
CN(C)c1cc(N2CCOCC2)nc(C#N)n1	-2%	.	.	-2%
COCCn1c(C)cc(O)c(C(c2ccc(OC)cc2)N2CCN(c3ccccc3)CC2)c1=O (stereo not drawn)	6%[57.1 µM]	68%	-3%	14µM*
CC1CCN(S(=O)(=O)c2ccc(NC(=O)C3CCCCC3C(=O)O)cc2)CC1 (stereo not drawn)	-10%	11µM*	3%	-11%
Cc1cc(F)ccc1S(=O)(=O)NCC(c1ccco1)S(=O)(=O)c1cccs1 (stereo not drawn)	6%[57.1 µM]	5%	19%	1.1µM*
Cc1cccc(C)c1NC(=S)NC(=O)CCc1ccccc1	-2%[57.1 µM]	3%	-4%	3.5µM*
COc1ccc(N2C(=O)CC(N3CCN(c4ccc(S(C)(=O)=O)cc4)CC3)C2=O)cc1 (stereo not drawn)	9%	1%	-6%	16µM*
COc1ccc(CC(=O)NCC(c2ccc(N(C)C)cc2)N2CCOCC2)cc1 (stereo not drawn)	5%[57.1 µM]	60%	1%	6%[57.1 µM]
O=C(Nc1ccccc1-c1cn2c(CN3CCNCC3)csc2n1)c1cnc2ccccc2n1	-5%	.	.	-15%
